“And” between values parts separate entries of the source, which are not always exact repeats. Equal values may be shown once. Some structures have more than one record in an assay (separate samples or runs), and their calls can disagree. The source made the active and inactive calls. The calls were made as follows: active = hit-call score of the fitted dose curve at least 0.9, where 1 is the maximum; inactive = score below 0.9.
Assay: ATG_ERE_CIS: Attagene CIS-FACTORIAL HepG2 Assay for Estrogen Response Element (ERE) (AID 2282940)
Conditions: HepG2 ERE cis-reporter, Attagene RNA transcript; actives raise or lower the signal
Experimental: ATG_CIS is a cell-based, multiplexed-readout assay that uses HepG2, a human liver cell line, with measurements taken at 24 hours after chemical dosing in a 24-well plate.ATG_ERE_CIS is one of 52 assay component(s) measured or calculated from the ATG_CIS assay. It is designed to make measurements of mRNA induction, a form of inducible reporter, as detected with fluorescence intensity signals by Reverse transcription polymerase chain reaction (RT-PCR) and Capillary electrophoresis technology.Data from the assay component ATG_ERE_CIS was analyzed into 1 assay endpoint. This assay endpoint, ATG_ERE_CIS, was analyzed with bidirectional fitting relative to DMSO as the negative control and baseline of activity. Using a type of inducible reporter, measures of mRNA for gain or loss-of-signal activity can be used to understand the reporter gene at the transcription factor-level as they relate to the gene ESR1. Furthermore, this assay endpoint can be referred to as a primary readout, because this assay has produced multiple assay endpoints where this one serves a reporter gene function. To generalize the intended target to other relatable targets, this assay endpoint is annotated to the nuclear receptor intended target family, where the subfamily is steroidal.
Human liver HepG2 cells are transiently transfected with multiple reporter transcription units (MRTUs) in 6-well plates using FuGene 6 reagent (Roche; 3 ml FuGene/1 mg DNA). The MRTU constructs are regulated by a cis-regulating element (promoter). […] A major difference between the CIS and TRANS system is that in CIS activities of endogenous TFs are measured, whereas the TRANS assay evaluates changes in activities of exogenous, chimeric NR-Gal4 proteins. […] At the end of 24 hour incubation, total RNA was isolated using TriZol reagent (Invitrogen). The isolated RNA is then reverse-transcribed using oligo(dT) primer and Mo-MLV reverse transcriptase (Invitrogen) with DNAse I (Ambion) treatment for 30 min. The one-tenth of the produced cDNA was amplified by PCR using Taq DNA polymerase (Invitrogen) and two reporter sequence-specific primers. The PCR products were fluorescently labeled by primer extension with 6-arboxyfluorescein (6-FAM) 5'-labeled reporter sequence-specific primer (2 min at 95 C, 20 s at 68 C and 10 min at 72 C) and these products were digested with 5U of HpaI (New England Biolabs) for 2h at 37 C. The fragments were purified using Qiaquick PCR columns (Qiagen), analyzed on an ABI 3130xL genetic analyzer (Applied Biosystems) with peak positions identified by using a set of X-rhodamine (ROX)-labeled MapMarker1000 molecular weight standards (BioVentures). The raw capillary electrophoresis data was processed using Attagraph software (Attagene).

SMILES	outcome	AC50
O=C(OC(=O)C(F)(F)C(F)(F)F)C(F)(F)C(F)(F)F	inactive	
O=c1cc(-c2ccccc2)oc2ccc3ccccc3c12		1.19 µM (active) and 521 nM (active)
CCN(CC)CC	inactive	
FC(F)(F)N1C(F)(F)C(F)(F)OC(F)(F)C1(F)F	inactive	
COC1=CC(=O)C[C@@H](C)[C@]12Oc1c(Cl)c(OC)cc(OC)c1C2=O	inactive	
O=C(O)c1cccc(C(=O)O)n1	inactive	
Oc1c(Cl)cc(Cl)cc1Sc1cc(Cl)cc(Cl)c1O	inactive	
O=S(=O)(O)C(F)(F)C(F)(F)C(F)(F)C(F)(F)C(F)(F)C(F)(F)C(F)(F)C(F)(F)C(F)(F)C(F)(F)F	inactive	
COc1cc([N+](=O)[O-])ccc1N	inactive	
CC(=O)Nc1ccc(S(N)(=O)=O)cc1	inactive	
Nc1cc(Cl)c(-c2cc(Cl)c(N)cc2Cl)cc1Cl	inactive	
CCCCCc1ccc(O)cc1		2.4 µM (active)
CCCCCCCCCCCCOC(=O)c1cc(O)c(O)c(O)c1	inactive	
Cc1cncc(C)c1	inactive	
C=CC(=O)OCC(CO)(COCC(COC(=O)C=C)(COC(=O)C=C)COC(=O)C=C)COC(=O)C=C	inactive	
CCC(C)c1nccnc1OC (stereo not given)	inactive	
C=CC(=O)OCCN(CC)CC	inactive	
Cc1cc(=O)oc2cc(O)ccc12		41.8 µM (active) and 58.5 µM (active)
CCCCN(C)C	inactive	
OCCN1CN(CCO)CN(CCO)C1	inactive	

SMILES	outcome	AC50
CCc1cccc(CC)c1NC(=O)C(=O)O	inactive	
COC(=O)CC(C(C)=O)C(=O)OC (stereo not given)	inactive	
CC(C)(C)c1ccc(CCC=O)cc1		144 µM (active)
CCc1ccccc1O	inactive	
Nc1ccn([C@@H]2O[C@H](CO)[C@@H](O)C2O)c(=O)n1 (stereo not given in full)	inactive	
Clc1ccc2c(Cl)ccnc2c1	inactive	
O=C1c2ccc(O)c(O)c2C(=O)c2c(O)ccc(O)c21		13.6 µM (active)
Nc1ccc(O)c(C(=O)O)c1		12.3 µM (active)
CN(CCO)S(=O)(=O)C(F)(F)C(F)(F)C(F)(F)C(F)(F)C(F)(F)C(F)(F)C(F)(F)C(F)(F)F	inactive	
CN(Cc1cnc2nc(N)nc(N)c2n1)c1ccc(C(=O)N[C@@H](CCC(=O)O)C(=O)O)cc1	inactive	
Brc1ccc(Oc2ccc(Br)cc2Br)cc1	inactive	
CCCCc1ccc2ccccc2c1S(=O)(=O)O	inactive	
CC1CCC(C(=O)O)CC1 (stereo not given)		30.5 µM (active)
N=C(N)c1ccc(OCCCCCOc2ccc(C(=N)N)cc2)cc1		23.2 µM (active)
NC(=NCCCCCCN=C(N)/N=C(\N)Nc1ccc(Cl)cc1)/N=C(\N)Nc1ccc(Cl)cc1	inactive	4.6 µM (active)
CC1CNCC(C)O1 (stereo not given)	inactive	
CCCCCCCCCCCCCCCCCC[N+](C)(C)Cc1ccccc1	inactive	
CC(C)(O)C(=O)c1ccccc1	inactive	
CCCCCCC(C)(C)C(=O)O		27.6 µM (active)

Reference: PubChem BioAssay (EPA / NIEHS)
